KB-3-1 cytotox: KB-3-1 parental cell cytotoxicity | KB-3-1 viability, CellTiter-Glo ATP luminescence, 72 h | Potency, µM (series often up to 46.1 µM), usual class: cytotoxic | actives 1.4% (n = 400,000); also: nearly all actives have a fitted effect of over 60% in size
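Using CellTiter-Glo luminescence, growth of non-resistant KB-3-1 adenocarcinoma cells is assessed 72 h after pin-tool compound addition at 37 °C. Normalized responses across the concentration series yield fitted curves.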
HT1080NT lethal: kills 2HG-producing HT-1080-NT fibrosarcoma cells; HT-1080-NT fibrosarcoma viability, CellTiter-Glo ATP luminescence, 48 h; Potency, µM (highest dose often 46.1 µM), inactives show at the highest dose activity, negative = less viability, usual class: cytotoxic; actives 1.6% (n = 360,000); AID 686970;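 also: NT is the 2HG producing partner of a matched IDH1 knockdown line; 0% = DMSO-treated cells and -100% = media-only wells without cells; nearly all actives have a fitted effect of over 55% in size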
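750 cells/well, RPMI + 5% FBS; 2 h settle, compound pin-transfer, 48 h at 37 degrees C. CellTiter-Glo 10 min RT, luminescence. Normalized to DMSO and media-only wells.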
HT1080 IDH1KD tx: HT-1080 IDH1 knockdown cell toxicity (counter line); HT-1080 IDH1 knockdown viability, ATP luminescence, 48 h; Potency, µM (doses to about 46.1 µM), for inactives: at the top dose activity, negative = toxicity, actives largely listed as cytotoxic; actives 2% (n = 360,000);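 also: 0% = DMSO wells and -100% = cell-free medium wells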
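Using the IDH1-knockdown HT-1080 line run in the same batch and compound series as the NT line, viability after 48 h at 37 °C was determined by CellTiter-Glo luminescence and expressed as % activity.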
KB-V1 cytotox: kills drug-selected multidrug resistant KB-V1 cells; KB-V1 MDR cells viability, CellTiter-Glo, 72 h; Potency, µM (highest dose often 46.1 µM), actives largely listed as cytotoxic; actives 3.4% (n = 400,000); AID 1347076; also: nearly all actives have a fitted effect of over 60% in size
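In this primary screen, KB-V1 cells overexpressing P-gp are incubated with library compounds (lowest to highest concentration) for 72 h at 37 degrees C before a luminescent ATP viability read.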
DT40 TDP1 no CPT: qHTS for Inhibitors of human tyrosyl-DNA phosphodiesterase 1 (TDP1): qHTS in cells in absence of CPT. DT40 Tdp1-/- hTDP1 cells, no CPT, ATP luminescence, 48 h. actives 15% (n = 420,000). AID 686978, 2013. Potency, µM (doses to about 46.2 µM), without a hit: at the highest dose activity change, negative = growth inhibition, most hits filed as inhibitors; also: nearly all actives have a fitted effect of over 55% in size
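Compound effects on proliferation are scored in DT40 Tdp1-/-;hTDP1 cells in the absence of CPT. ATP levels (CellTiter-Glo luminescence) are recorded after a ≥48 hr, 37 °C incubation.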
DT40 TDP1 CPT: growth inhibition of DT40 Tdp1-/-;hTDP1 cells with camptothecin (screen for TDP1 inhibitors); chicken DT40 Tdp1-/-;hTDP1 cells + 20 nM CPT, ATP luminescence, 48 h; actives 12% (n = 420,000); Potency, µM (top dose mostly 46.2 µM), inactives show top-dose activity change, negative = growth inhibition, actives largely listed as inhibitors; also: nearly all actives have a fitted effect of over 55% in size
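Cell growth measured by CellTiter-Glo luminescence after a minimum 48 h, 37 C compound exposure with 20 nM CPT in Tdp1-knockout DT40 cells stably expressing hTDP1, seeded 400/well; qHTS titration format.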
The depositor's hits bear a star; i = inactive; u = inconclusive; x = not tested or not shown; [ ] = another dose, or the depositor's remark. Only some compounds are listed: those with a hit (about 19% of all), similar ones and a draw of the others. Calls follow the shape of the dose curve; as a rule, active = well fitted curve in the direction sought with a large enough effect; inconclusive = small, poorly fitted or top-dose-only effect, or another doubt; inactive = no such curve, though single readings can be large; an effect the other way counts as inactive or inconclusive. Unless noted, % is scaled to controls: 0 for no effect and ±100 for the full control effect; potency is read from the fitted curve at half-maximal effect.

SMILES | KB-3-1 cytotox | HT1080NT lethal | HT1080 IDH1KD tx | KB-V1 cytotox | DT40 TDP1 no CPT | DT40 TDP1 CPT
COc1cc(CN2CC(=O)N(c3ccc(C)cc3)C2=S)cc(OC)c1OC | u | -6% | -7% | 10µM* | 26µM* | u
NS(=O)(=O)c1ccc(CNC(=O)C(c2ccccc2)c2ccccc2)cc1 | i | -13% | -8% | i | -21% | 2%
COc1ccc(Nc2nccc3c2ncn3C)cc1 | i | -1% | -1% | i | -18% | -16%
O=C(c1ccc2c(c1)N(Cc1ccc(Cl)cc1)C(=O)c1ccccc1S2(=O)=O)N1CCN(c2ccccn2)CC1 | u | x | x | i | 23µM* | 16µM*
CCOC(=O)c1c(C)oc2c(Cl)cc(NS(=O)(=O)c3ccc(Cl)c(C)c3)cc12 | u | x | x | u | 26µM* | u
CN(C)c1ccc(CNC(=O)Cn2ccc3cc(S(=O)(=O)N4CCCCCC4)ccc32)cc1 | i | x | x | i | 5.8µM* | u
Cc1c(Cl)ccc2sc(N3CCN(C(=O)C(C)C)CC3)nc12 | i | x | x | u | 6.5µM* | 12µM*
CCN(C[C@H]1N[C@@](Cc2ccccc2)(C(=O)OC)[C@H]2C(=O)N(C)C(=O)[C@@H]12)S(=O)(=O)c1ccc(C(C)(C)C)cc1 | i | 4% | 3% | i | 18µM* | u
Cn1cc(-c2ccc(C(=O)NCc3cccc(Cl)c3)c3occc23)cn1 | i | -20% | -22% | i | u | u
CCCCN(C)C(=O)CN1C(=O)c2cccnc2Oc2ccc(Cl)cc21 | i | x | x | i | u | -27%
Cc1ccc(CNC(=O)C2CCCN(S(=O)(=O)c3cccc4nsnc34)C2)cc1 (stereo not given) | i | x | x | i | -14% | 0%
Cc1c(Cl)cccc1NC(=S)NC1CC1 | i | 19% | 6% | i | -16% | 6%
CCC(=O)N1Cc2cc(C(=O)NCC(F)(F)F)nc(-c3cccc(-c4cncnc4)c3)c2[C@@H]1CCO | u | -25% | u | i | u | 21µM*
CC(=O)Nc1cccc(NC(=O)CSc2ncc(C(=O)Nc3ccc(F)cc3)c(=O)n2C)c1 | i | u | u | i | 12µM* | 15µM*
CC1(c2nnnn2Cc2ccccc2)CCC(=O)N1Cc1ccc(F)cc1 (stereo not given) | i | 15% | 4% | i | -14% | -12%
CCCCNc1cccc2c1S(=O)(=O)N(CCCC)CC(COCc1ccccc1)O2 (stereo not given) | i | -4% | -10% | i | 16µM* | u
COc1ccccc1C(=O)NCC(=O)N(C)Cc1nc2ccccc2c(=O)[nH]1 | i | 5% | 3% | i | -1% | -17%
COc1ccc(NC(=O)C2CCN(c3cc(C)nc(-c4ccccc4)n3)CC2)cc1 | i | -5% | -26% | i | u | u
N#CC(C#N)=c1ccc2c(c1)N1C3=C(CCCC3)CC3CCCCC31N=2 (stereo not given) | u | 0% | -1% | u | u | u
CC(=O)O[C@H]1C[C@@]2(O)[C@@H](OC(=O)c3ccccc3)C3[C@@](C)([C@@H](O)C[C@H]4OC[C@@]34OC(C)=O)[C@@H](O)[C@H](OC(C)=O)C(=C1C)C2(C)C (stereo not given in full) | u | u | u | i | 18µM* | 16µM*
O=C(N[C@@H]1C/C=C\C[C@@H](CC(=O)N(CCO)Cc2ccccc2)C(=O)N[C@@H](c2ccccc2)COC1=O)OCC1c2ccccc2-c2ccccc21 | i | -8% | -1% | i | 6.5µM* | 7.3µM*
C/C(=N\Nc1ccc([N+](=O)[O-])cc1[N+](=O)[O-])c1cccnc1 | i | -15% | -6% | i | -7% | -12%
Cc1cccc(-n2nc(C)c(C(=O)Nc3cc(C)ccc3C)c2-n2cccc2)c1 | i | x | x | i | u | u
O=C(NCC(c1ccco1)N1CCCC1)c1cc2cc(Cl)ccc2o1 (stereo not given) | i | -10% | -10% | 9.2µM* | u | 18µM*
CC(=O)N1CCc2cc(S(=O)(=O)NC(Cc3ccccc3)C(=O)Nc3ccc(C)cc3C)ccc21 (stereo not given) | i | x | x | i | -7% | u

Screens from PubChem.
